The values that follow come from PubChem BioAssay AID686970 (National Center for Advancing Translational Sciences (NCATS), 2013).

Among all 360,000 compounds or so, about 6,000 (1.7%) were called active. Entries that show only a call come without a potency. Roughly 8% stayed inconclusive and do not appear here. The sample holds actives, similar compounds and a random draw of the others, so the mix is not that of the screen. The call rests on the fitted dose curve; in most records, active means well fitted cell-killing curve with a large enough effect; inconclusive means small, poorly fitted or top-dose-only effect, or effect the other way; inactive means flat fitted curve, though single readings scatter.
Potency means the concentration at half of the fitted maximal effect.

The experiment can be described thus: qHTS for induction of synthetic lethality in tumor cells producing 2HG: qHTS for the HT-1080-NT fibrosarcoma cell line.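 Further: NT is the 2HG producing partner of a matched IDH1 knockdown line; nearly all actives have a fitted effect of over 55% in size.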 The conditions noted are these: HT-1080-NT fibrosarcoma viability, CellTiter-Glo ATP luminescence, 48 h; series mostly up to 46.1 µM. The method in brief:
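Fibrosarcoma NT cells, 750 per well in 5% FBS RPMI, were exposed to compound for 48 hours. Viability: CellTiter-Glo luminescence.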
With `CC1(C(=O)NS(=O)(=O)c2cccc(OC(F)F)c2)CCN1C(=O)COc1ccc(Cl)cc1` (centres undefined), the Potency result is “inactive”. Same read-out and setting: to `CCCNC(=O)C1(C)CCCN(Cc2c(C)nn(-c3ccccc3)c2C)C1` (centres undefined) belongs “inactive”. On the same count and under the same terms, to `Cc1cccc2cc3c(N)c(C(=O)N4CCCc5ccccc54)sc3nc12` belongs 3.26 µM (active). With `C=C1C=C(C)n2ncc(C(=O)Nc3ccccc3O)c2N1`, the Potency entry is “inactive”. The same measure, in the same setting: to `C[C@@H](NC(=O)OC(C)(C)C)c1nnc(S(=O)(=O)Cc2ccccc2)o1` belongs 16.4 µM (active); to `COc1ccc(OC)c(NC(=O)C2CCCN2S(=O)(=O)c2ccc3c(c2)CC(C)N3C(C)=O)c1` (centres undefined), “inactive”. Same read-out and setting: under `Cc1cccc(C)c1Cn1c(C)c(C(=O)NCc2cccc(Cl)c2)sc1=O` stands “inactive”; under `CC1C(=O)N(Cc2cn(CC3CCCCC3)nn2)CCS(=O)(=O)N1Cc1ccc(-c2cccc(N(C)C)c2)cc1` (centres undefined), “inactive”; under `O=C(COC(=O)c1ccc(S(=O)(=O)N2CCCCCC2)cc1)Nc1ccccc1C(F)(F)F`, “inactive”.

`Cc1c(CN2CCC(CO)(CCOc3ccccc3)CC2)[nH]c2ccc(Cl)cc12`: the Potency was 25.9 µM (active). Regarding `CCOC(=O)N1CCN(CCC(=O)Nc2ccccc2)CC1`, the Potency entry is “inactive”.

With `C#CCOCCOCCOCCNc1nc(N2CCN(C(=O)Cn3cc(CCO)nn3)CC2)nc(N2CCN(C(=O)Cn3cc(CCCN=C(N)N)nn3)CC2)n1`, the Potency result is “inactive”.

Turning to `CCOC(=O)C1=C(C)c2ccccc2OC1(C)C(=O)OCC` (centres undefined), the Potency entry was “inactive”.

For the compound `COc1ccc(CNc2nc(NCc3ccc(OC)cc3)c3ncn(C4CCCC4)c3n2)cc1`, the Potency is 7.31 µM (active). The same measure, in the same setting: under `CC1(c2cccc(Br)c2)NC(=O)N(CC(=O)NCCC2=CCCCC2)C1=O` (centres undefined) stands “inactive”; under `CCOC(=O)C1CCCN(C(=O)c2ccc(C)c(F)c2)CC1` (centres undefined), “inactive”. Turning to `Cc1ccc(NC(=O)COC(=O)CN2CCSC2=O)cc1F`, the Potency result is “inactive”. Turning to `O=C1NC[C@H](CCCCN2C[C@H](Cc3ccc(O)cc3)N(CC3CCCCC3)C(=O)C2=O)N(CCc2ccccc2)C1=O`, the Potency result is “inactive”. Same read-out and setting: to `CCc1ccc2nc(N(CCCN(C)C)C(=O)c3ccc4c(c3)OCCO4)sc2c1` belongs 20.6 µM (active); to `O=C(/C(=C/c1cccc(Cl)c1)c1nc2ccccc2[nH]1)c1ccccc1`, 5.17 µM (active). Same read-out and setting: under `COc1ccccc1NC(=O)N(O)C1(C#N)CCCCC1` stands “inactive”; under `COc1ccc(C)cc1S(=O)(=O)N1CCN(S(=O)(=O)c2cc(C(=O)O)ccc2C)CC1`, “inactive”. Same read-out and setting: under `O=c1cc(-c2ccccc2)[nH]c2cc(F)ccc12` stands 2.59 µM (active); under `COc1ccc2sc(-c3ccc(N(C)C)cc3)c(-c3ccc4cc[nH]c4c3)c2c1`, “inactive”; under `CC(C)(C(=O)N1CCC1(C)C(=O)NS(=O)(=O)c1ccc(Br)cc1)c1ccccc1` (centres undefined), “inactive”. Regarding `COc1ccc(CCn2c3c(c(=O)[nH]c2=S)CN(C(C)C)CN3)cc1OC`, the Potency entry was “inactive”. Still for that read-out and setting: to `COCCNc1nc(Nc2ccccc2Cl)c2sc(-c3ccccc3)cc2n1` belongs “inactive”; to `C=CCNC(=O)/C(=C\c1cccc([N+](=O)[O-])c1)NC(=O)c1ccccc1`, “inactive”; to `COc1ccc(-c2nc3cnccn3c2NC2CCCCC2)cc1-c1cccc(Cl)c1`, 18.4 µM (active).

Take `CCOC(=O)C1CCCN(C(=O)c2cccc3ccccc23)CC1` (centres undefined): the Potency result was “inactive”. Turning to `O=C(Nc1nnc(S(=O)(=O)N2CCOCC2)s1)c1cccc(Br)c1`, the Potency result was “inactive”. Same read-out and setting: under `CCN(CC)C(=O)C1=C(C)N(Cc2ccccc2)C(=O)C(CC(=O)NC(c2ccccc2)c2ccccc2)C1` (centres undefined) stands “inactive”. On the same count and under the same terms, to `COc1cc2c(cc1OC)CN(C(=O)c1cc(=O)c3ccccc3o1)CC2` belongs 5.8 µM (active); to `CN1CCN(CCCCOc2cccc3ccccc23)CC1`, “inactive”. On the same count and under the same terms, to `CN(C)C(CNC(=O)Cc1ccc([N+](=O)[O-])cc1)c1ccccc1` (centres undefined) belongs “inactive”; to `Cc1cc(NC(=O)CCC(=O)N(c2ccccc2)C(C(=O)NC2CCCC2)c2ccncc2)no1` (centres undefined), “inactive”. In the case of `COC(=O)C[C@H]1C=C[C@H](NC(=O)c2ccc(F)cc2)[C@@H](CO)O1`, the Potency entry was “inactive”. Same read-out and setting: under `COc1ccc(CC(N)c2csc(NC(=O)Cc3ccccc3)n2)cc1` (centres undefined) stands 23.1 µM (active); under `COc1ccc(C(=O)Nc2cccc(S(C)(=O)=O)c2)cc1`, “inactive”; under `CCN(CC)CCCSc1nc2ccccc2s1`, “inactive”.

For `CCOc1ccccc1N1CCN(C(=O)COc2ccc3c(C)cc(=O)oc3c2)CC1`, the Potency result was “inactive”. On the same count and under the same terms, under `Cc1cc(C)c2c(c1)cc(C)c1nnc(SCC(=O)Nc3cc(C)on3)n12` stands 6.31 µM (active); under `Cc1ccc(S(=O)(=O)N2CCOCC2)cc1NC(=O)c1ccncc1`, “inactive”. On the same count and under the same terms, under `COc1cccc(-c2cc3nc(NCc4ccccc4OC)n(C)c(=O)c3s2)c1` stands “inactive”; under `CCNC(=O)C1(C)CCCN(Cc2noc(-c3ccccc3OC)n2)C1` (centres undefined), “inactive”; under `O=C(NC(=S)NC1CCCCC1)c1ccc(Cl)cc1`, “inactive”. Still for that read-out and setting: under `COc1cc(OC)c2c(-c3cccc(-c4cccc(N)c4)c3)cc(=O)oc2c1` stands 6.51 µM (active); under `CN(C)C(CNC(=O)c1cc2ccccc2o1)c1ccccc1` (centres undefined), “inactive”.

Turning to `CC(C)(C)C1CCC(=O)N2CCC[C@]2(c2ccccc2)C1` (some centres undefined), the Potency entry is “inactive”. On the same count and under the same terms, under `CC(=O)NC(c1cccc(F)c1)c1nc(-c2cccc(F)c2)cs1` (centres undefined) stands “inactive”; under `Cc1cccc(S(=O)(=O)N(C)C[C@@H]2OCc3cnnn3CCCC(=O)N([C@H](C)CO)C[C@@H]2C)c1`, “inactive”.

Take `COc1ccccc1Cc1c(-c2ccc(Cl)cc2)nc2ccc(Cl)cn12`: the Potency entry was “inactive”.

Turning to `CCc1nc2c(OCCOc3ccc(F)cc3)cccn2c1N(C)C(=O)c1ccccc1F`, the Potency result was “inactive”. The same measure, in the same setting: under `O=[N+]([O-])c1ccc(NS(=O)(=O)c2ccccc2)c(Cl)c1` stands 6.51 µM (active); under `Cc1cc(OCc2ccc(C(=O)Nc3ccc(C(=O)O)cc3)o2)ccc1Cl`, 11.6 µM (active); under `CC(=O)Nc1cc(-c2cccc(CO)c2)cn2c(-c3cccc(C(F)(F)F)c3)cnc12`, “inactive”. Same read-out and setting: under `COc1cc(C2C(C#N)=C(N)Oc3n[nH]c(-c4ccccn4)c32)cc(OC)c1OC` (centres undefined) stands “inactive”; under `CC(CN1CCOCC1)OC(=O)c1ccc(Cl)cc1Cl` (centres undefined), “inactive”; under `COc1cccc(CN2CCC(C(=O)NC(c3ccc4c(c3)OCO4)c3ccccn3)CC2)c1` (centres undefined), “inactive”. On the same count and under the same terms, to `CCc1ccc(OCC2c3cc(OC)c(OC)cc3CCN2C(C)=O)cc1` (centres undefined) belongs 16.4 µM (active); to `O=C(Nc1cccc(-c2cscn2)c1)C1CCN(Cc2ccsc2)CC1`, “inactive”; to `COc1ccccc1Cc1c(-c2ccc(Cl)cc2)nc2c3ccccc3ccn12`, “inactive”. As for `CCOC(=O)N1CCN(C(c2ccnc3ccccc23)c2nnnn2-c2c(C)cccc2C)CC1` (centres undefined), the Potency entry was “inactive”.

In the case of `CC1=C(C(=O)N(C(C)C)C(C)C)CC(CC(=O)NCC2CCCCC2)C(=O)N1Cc1ccccc1` (centres undefined), the Potency result is “inactive”. Still for that read-out and setting: under `COc1ccc(-c2cc(C)nc3nc(N)nn23)cc1` stands “inactive”; under `Cn1c(=N)n(CC(O)c2ccccc2)c2ccccc21` (centres undefined), “inactive”; under `COc1ccc(Cl)cc1NC(=O)CN(C)C(=O)c1cn(-c2ccccc2)nc1-c1cccs1`, “inactive”.

In the case of `O=C1c2ccccc2C(c2nc3ccccc3[nH]2)N1c1ccccc1` (centres undefined), the Potency result is “inactive”. In the case of `O=c1[nH]c(CCl)nc2cc(-c3ccc(Cl)cc3)sc12`, the Potency was 16.4 µM (active). Still for that read-out and setting: under `CC(=O)C[C@@H]1OC[C@H](C)N1S(=O)(=O)c1ccc(C)cc1` stands “inactive”. On the same count and under the same terms, to `COc1ccc(CNC(=O)CCN2C(=O)c3ccccc3C2=O)cc1` belongs “inactive”.

`Cc1nnnn1/C(=C\c1ccccc1)C(=O)OCC(=O)N1CC2(C)CC1CC(C)(C)C2` (centres undefined): the Potency was 23.1 µM (active).

As to `CC(OC(=O)c1ccc(Cl)cc1O)C(=O)NCCC1=CCCCC1` (centres undefined), the Potency result was “inactive”. On to `Cc1ccc(S(=O)(=O)N2CCN(c3ncnc4ccccc34)CC2)cc1`, for which the Potency result is “inactive”. Same read-out and setting: to `CCC(C(=O)NCc1ccccc1)n1c(Cc2cc(F)cc(F)c2)nc2ccccc21` (centres undefined) belongs “inactive”. Still for that read-out and setting: under `CC(C)(O)C#Cc1ccc(CN2CCC(CO)(CCc3ccccc3)CC2)cc1` stands “inactive”.

As for `CCCCc1nnc(NC(=O)CS(=O)(=O)Cc2ccccc2)s1`, the Potency entry is “inactive”. The same measure, in the same setting: to `OC[C@@H]1CN(C2CCCC2)C[C@H](n2cnc3c(NC4CCC4)ncnc32)O1` belongs “inactive”; to `Cc1cc(=O)oc2cc(OCCC[n+]3ccccc3)ccc12`, “inactive”; to `O=C(NCc1cccnc1)c1cc(C2CCCN(C(=O)C3CCCCC3)C2)on1` (centres undefined), “inactive”.

`O=C(Nc1nnc(S(=O)(=O)N2CCCCCC2)s1)c1cccc(Br)c1`: the Potency is 23.1 µM (active). Still for that read-out and setting: to `CS(=O)(=O)c1cccc(-c2ccc3nncn3c2)c1` belongs “inactive”; to `CC(=O)c1cc(CN2CCC(C(=O)Nc3cccc(-c4cscn4)c3)CC2)cs1`, “inactive”.

`O=C(CSc1nc(Nc2ccccc2)nc(N2CCOCC2)n1)Nc1cc(Cl)ccc1O`: the Potency is 16.4 µM (active). As to `CCc1nc2ccc(C(=O)N3CCC(O)(Cc4ccccc4)CC3)cn2c1N(C)C(=O)Cc1ccccc1`, the Potency result was “inactive”. Same read-out and setting: to `Nc1ncnc2c1ncn2[C@@H]1O[C@H](C(=O)NCC(F)(F)F)[C@@H](O)[C@H]1O` belongs “inactive”; to `CCc1ccc(C(CNc2nc(C(F)(F)F)nc3ccccc23)N(C)C)cc1` (centres undefined), 23.1 µM (active). The same measure, in the same setting: to `O=C(CC(CC(=O)c1ccccc1)c1ccco1)c1ccccc1` belongs “inactive”; to `COc1ccc(COC[C@H](CC(C)C)N2CCN(C(=O)c3cccc(C(F)(F)F)c3)CCC2=O)cc1`, “inactive”; to `COc1ccccc1NC(=O)C1=C(C)Nc2nc3ccccc3n2C1c1cccs1` (centres undefined), 7.31 µM (active).

For `COc1ccccc1-c1cc(NC(C)=O)c2ncc(-c3ccc(F)cc3)n2c1`, the Potency entry was “inactive”.

As to `COc1cc(NC(=O)c2cncc(-c3ccc(C#N)cc3)c2)cc(C(=O)Nc2cccc(C(F)(F)F)c2)c1`, the Potency entry is “inactive”. For `CCCCNC(=O)CSc1nc2n[nH]c(C)c2c(=N)n1-c1cccc(Cl)c1C`, the activity, negative = less viability is 1.53% [at 9.24 µM] (inactive). Turning to `CCCOC(=O)c1[nH]c2c(c1C)C(=O)CC(c1cccs1)C2` (centres undefined), the Potency was 1.3 µM (active). On the same count and under the same terms, under `CCOC(=O)N1C(=O)C[C@](Sc2ccc(C)cc2)(C(=O)OC)[C@H]1c1ccccc1` stands “inactive”. Same read-out and setting: under `Clc1ccc(-c2cccc3nccn23)cc1` stands “inactive”; under `COc1cc(C=NC2CCCCC2)ccc1O`, “inactive”. Regarding `Nc1ncnc2c1ncn2[C@@H]1O[C@H](C(=O)NS(=O)(=O)c2c(Cl)nc3sccn23)[C@@H](O)[C@H]1O`, the Potency entry is “inactive”. With `CSc1nc2ccc(NC(=O)c3c(F)cccc3F)cc2s1`, the Potency result is “inactive”.
